Compounds with a hit are over-represented: about 7.9% of the library has one in this group of screens.
LASV entry inh: qHTS for Inhibitors of binding or entry into cells for Lassa Virus; Lassa virus pseudotype entry inhibition, cell reporter; Potency, µM (top dose mostly 37.9 µM), for inactives: top-dose activity change, negative = inhibition, usual class: inhibitors; 300,000 compounds, 1.2% hits; AID 540256, 2011; calls by dose curve; tested in HEK293 cells; note: potency is the fitted concentration of half-maximal effect; nearly all actives have a fitted effect of over 50% in size
FMDV inh: High Throughput Screening for Foot and Mouth Disease Virus Antivirals | FMDV antiviral cell-based qHTS | Potency, µM (series often up to 57.9 µM), without a hit: top-dose activity change, negative = inhibition, actives largely listed as inhibitors | 410,000 compounds, 1.2% hits | AID 1159524, 2015; calls by dose curve; tested in HEK293T cells; note: read-out not given here; potency is the fitted concentration of half-maximal effect; nearly all actives have a fitted effect of over 45% in size
Marburg entry inh: qHTS for inhibitors of binding or entry into cells for Marburg Virus; 300,000 compounds, 1.8% hits; AID 540276, 2011; Marburg virus pseudotyped entry inhibition, cell reporter; Potency, µM (top dose mostly 37.8 µM), inactives show at the top dose activity change, negative = inhibition, usual class: inhibitors; calls by dose curve; tested in HEK293 cells; note: potency is the fitted concentration of half-maximal effect
HCV inhibitor: qHTS Assay for Inhibitors of Hepatitis C Virus (HCV); Huh7.5.1 HCVcc-Cre infection, luciferase reporter, 44 h; Potency, µM (titrated, usually from 41.8 µM), for inactives: at the top dose activity change, negative = inhibition, hits mostly inhibitors; 340,000 compounds, 3.4% hits; active = well fitted inhibition curve with a large enough effect; inconclusive = small, poorly fitted or top-dose-only effect, or another doubt; inactive = no such curve, though single readings can be large or run the other way; note: potency is the fitted concentration of half-maximal effect
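Infectious HCVcc-Cre (~0.5 moi) was added to cells just after compound, with cells seeded 4 h earlier at 1,000 per well. Luciferase activity after 44 h culture reported infection; substrate was incubated 15 min at room temperature before reading.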
HCMV antiviral: qHTS Assay for inhibitors of the human cytomegalovirus (HCMV). AID 1259415, 2018. activity change, negative = inhibition, % at 57.5 µM. 410,000 compounds, 4.5% hits. HFF cells, HCMV-luciferase reporter, 72 h; hits give low values; in the data active = activity change below about -60%; inconclusive = no clear call, values can overlap the other calls; inactive = above about -39%
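Compounds were evaluated in HFFs infected with an HCMV luciferase reporter virus (MOI 1 PFU/cell). Luciferase in lysates collected 72 h post infection served as the replication measure.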
* hit, by the source's call; ? = inconclusive; . = no result given; ! = a repeat was not active; [ ] = remark or other dose. % is set by controls: 0 for no effect and ±100 for the full control effect.

SMILES | LASV entry inh | FMDV inh | Marburg entry inh | HCV inhibitor | HCMV antiviral
COc1ccc(S(=O)(=O)N(C)c2ccc(C(=O)NC3CC3)cc2)cc1 | -10% | -14% | 3% | ? | -12
O=C(c1csnn1)N1CCC2(CC1)CN(Cc1cc(C(F)(F)F)cc(C(F)(F)F)c1)C2 | . | -8% | . | . | .
Cc1oc2ccc(O)c(CN3CCN(C)CC3)c2c1C(=O)Nc1ccccc1 | 20%[46.1 µM] | -22% | 1%[46.1 µM] | . | 7
CC(C)N1CCc2c(sc(NC(=O)c3ccco3)c2C(N)=O)C1 | 28%[46.1 µM] | 0% | 15%[46.1 µM] | -12% | -76*
O=C(NCCCN1CCOCC1)C(=O)N/N=C/c1c2ccccc2cc2ccccc12 | ? | -16% | ? | 11µM* | -93*
Cc1ccccc1NC(=O)c1ccc2nccnc2c1 | 14%[46.1 µM] | ? | 7%[46.1 µM] | 21% | -39
COc1cc2c(C#CCCO)c(-c3ccsc3)oc(=O)c2cc1OC | . | -28% | . | 10µM* | 0
COc1ccccc1CNC(=O)CC(c1ccc(F)cc1)N1Cc2ccccc2C1=O (stereo not given) | -27%[46.1 µM] | 20% | . | . | -73*
CCOC(=O)c1c(-c2ccccc2)oc2ccc(O)c(CN(C)C)c12 | -29% | 0% | ? | -29% | -7
CCOC(=O)c1c(Nc2cc(C)cc(C)c2)nnc(-c2ccccc2)c1-c1ccccc1 | ? | -22% | ? | . | -30
O=C(Nc1ccc(N2CCN(Cc3ccccc3Cl)CC2)cc1)c1cccnc1 | -3% | ? | ? | -13% | -64*
CN(C)CC/C=C1\c2cc(Cl)ccc2Sc2cc(F)c(F)cc21 | . | ? | . | 11µM* | ?
COc1ccc2c(c1)c1ccc3c(c1n2C)C(=O)C=CC3=O | . | 28µM* | . | ? | 2
COc1cccc(-n2c(SC)nnc2C2CCN(CCC(C)c3ccc(C)o3)CC2)c1 (stereo not given) | . | -18% | . | . | .
O=C(/C=C/c1ccc(Cl)cc1)c1ccc([N+](=O)[O-])o1 | . | ? | . | -4%[8.37 µM] | -78*
Cc1cc(C)nc(OC(=O)c2ccc(Cl)cc2Cl)n1 | . | . | . | . | -102*
O=C1NC(=Nc2ccccc2)/C(=C/c2ccco2)S1 | -1% | 4% | -16% | 11µM* | -25
Cc1cc(C)cc(OCC(=O)NNC(=O)c2ccccn2)c1 | . | -12% | . | ? | -97*
O=C(N/N=C/C=C/c1ccccc1)c1cc2c(ccc3ccccc32)o1 | 7.9µM* | ? | 4.5µM* | 4% | ?
COc1ccc(S(=O)(=O)N2CCCCCC2)cc1C(=O)N(C)CCOc1ccc(Cl)cc1 | 18µM* | ? | ? | ? | -39
CCCCNC(=O)O[C@H]1CC[C@@]23CCCN2C(=O)CCC[C@H]3[C@H]1Cc1ccccc1 | . | . | . | . | -17
COc1ccc(-c2csc(N3CCN(c4cc(C)nc5ccccc45)CC3)n2)cc1OC | ? | 0% | ? | 2.8µM* | -112*
CN(Cc1cnc2nc(N)nc(N)c2n1)c1ccc(C(=O)NC(CCC(=O)O)C(=O)O)cc1C(F)(F)F (stereo not given) | ? | -29% | -67% | ? | -97*
CCOC(=O)C1(CC2CC2)CCN(Cc2ccc(OC)cc2F)CC1 | ? | ? | 10µM* | ? | ?
CN(C)CCC=C1c2ccccc2COc2ccccc21 | . | -10%[39.8 µM] | . | . | .
SMILES | LASV entry inh | FMDV inh | Marburg entry inh | HCV inhibitor | HCMV antiviral
COc1cnc(-c2ccccc2)nc1Sc1ccccc1 | 20% | -6% | ? | 13µM* | 16
Cc1c(Cl)cccc1NC(=O)CCS(=O)(=O)c1ccc(Br)s1 | -12%[46.1 µM] | -10% | -16%[46.1 µM] | . | -30
COc1ccc(CNc2ccnc(-c3ccccc3CN(C)C)n2)c(OC)c1 | . | -20% | . | . | .
COc1ccc(C(=O)Nc2ccc3nc4n(c(=O)c3c2)CCCCC4)cc1OC | 1%[46.1 µM] | -16% | 28%[46.1 µM] | . | 4
N#C/C(=C/c1ccco1)C(N)=S | -16%[46.1 µM] | -4% | ? | 8% | -4
Cc1nc(N)nc(N)c1-c1ccc(Cl)c(Cl)c1 | 1µM* | -23% | ? | ? | -98*
C[C@@H]1CCC2C(C)(C)C3CC21CC[C@@]3(C)O (stereo not given in full) | . | -14% | . | . | .
O=C(CSc1nnc(-c2c[nH]c3ccccc23)o1)N(Cc1ccccc1)c1ccc(F)cc1 | ? | . | 18µM* | ? | .
COC(=O)c1cc(=O)n(CCc2ccccc2)c(=Nc2ccc(F)cc2)s1 | . | ? | . | 7% | -36
Cc1cc(NC(=O)COn2nnc3ccc(S(C)(=O)=O)cc32)ccc1Br | . | -25% | . | 10µM* | ?
O=C(O)c1cc(-c2ccccc2)c(N2CCOCC2)s1 | 6% | -12% | 7% | -3% | 5
CN1CCc2c(sc(NC(=O)c3cc(Cl)sc3Cl)c2C(N)=O)C1 | . | -18% | . | 13µM* | 3
Cc1cccc(NC(=O)COc2coc(CN3CCN(c4ccccc4)CC3)cc2=O)c1C | ? | ? | -23% | ? | -61*
CCCS(=O)(=O)NC(=O)C1(C)CCN(C(=O)c2cc(C)n(C(C)(C)C)n2)C1 (stereo not given) | . | -12% | . | . | 36
Clc1cccc2c1Sc1ccccc1CC2N1CCNCC1 (stereo not given) | 5.2µM* | -22% | ? | 10µM* | ?
O=C(COc1ccc(CO)cc1Cl)Nc1ccc(F)cc1 | ? | -41% | 6.5µM* | -4% | 55
S=C(NCc1ccccc1)NCc1ccccc1 | 2% | . | 6% | -8% | ?
O=C(NCCN1CCCC1)[C@@H]1[C@@H](CO)[C@@H]2Cn3c(cccc3=O)[C@@H]2N1C(=O)c1ccccc1 | . | . | . | . | 30
COc1ccc(Cl)cc1NC(=O)C(C)N(C)Cc1ccc(C(F)(F)F)cc1 (stereo not given) | -10% | ? | ? | 14µM* | -87*
O=C(CN1CCCCCC1)Nc1ccccc1Cl | . | 10% | . | 7% | -30
OCc1cc(C(O)CNCCCCCCOCCCCc2ccccc2)ccc1O (stereo not given) | ? | -18% | 11µM*! | 8.9µM* | -60*
Cc1ccc(C)c(N2CCN(C(=O)c3ccc(CSc4nc5ccncc5[nH]4)cc3)CC2)c1 | ? | 18µM* | ? | ? | ?
CC1(C)O[C@@H](C(O)(c2cc(C(F)(F)F)cc(C(F)(F)F)c2)c2cc(C(F)(F)F)cc(C(F)(F)F)c2)[C@H](C(O)(c2cc(C(F)(F)F)cc(C(F)(F)F)c2)c2cc(C(F)(F)F)cc(C(F)(F)F)c2)O1 | . | . | -9%[14.2 µM] | . | .
FC(F)(F)c1cccc(-c2cnc3ccc(C4CC4)nn23)c1 | . | . | . | . | -82*
CSCCC(c1nnnn1C1CCCCC1)N1CCN(C/C=C/c2ccccc2)CC1 (stereo not given) | . | 0% | . | . | -8
Cc1cc(C)c2c(=O)c3c(oc2c1)C(=O)N(Cc1ccc(F)cc1)C3c1cccc(O)c1 (stereo not given) | -37%[46.1 µM] | -11% | ? | . | -66*

Screens deposited in PubChem by National Center for Advancing Translational Sciences (NCATS).
